Screens: PubChem BioAssay, National Center for Advancing Translational Sciences (NCATS)
TDP1 cell CPT – growth inhibition of DT40 Tdp1-/-;hTDP1 cells with camptothecin (screen for TDP1 inhibitors). 420,000 tested, 12% active. chicken DT40 Tdp1-/-;hTDP1 cells + 20 nM CPT, ATP luminescence, 48 h. Potency, µM (top dose mostly 46.2 µM), for the others: at the highest dose activity change, negative = growth inhibition, usual class: inhibitors; note: % is set by controls: 0 for no effect and ±100 for the full control effect; nearly all actives have a fitted effect of over 55% in size
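Cell growth measured by CellTiter-Glo luminescence after a minimum 48 h, 37 C compound exposure with 20 nM CPT in Tdp1-knockout DT40 cells stably expressing hTDP1, seeded 400/well; qHTS titration format.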
TDP1 inh – inhibitors of human tyrosyl-DNA phosphodiesterase TDP1 | Q9NUW8 | recombinant TDP1, AlphaScreen DNA substrate cleavage | Potency, µM (titrated, usually from 130 µM), for the others: top-dose activity change, negative = inhibition, most hits filed as inhibitors | 350,000 tested, 0.28% active | AID 485290; note: % is set by controls: 0 for no effect and ±100 for the full control effect; nearly all actives have a fitted effect of over 40% in size
Target sequence (Q9NUW8 whole entry, looked up): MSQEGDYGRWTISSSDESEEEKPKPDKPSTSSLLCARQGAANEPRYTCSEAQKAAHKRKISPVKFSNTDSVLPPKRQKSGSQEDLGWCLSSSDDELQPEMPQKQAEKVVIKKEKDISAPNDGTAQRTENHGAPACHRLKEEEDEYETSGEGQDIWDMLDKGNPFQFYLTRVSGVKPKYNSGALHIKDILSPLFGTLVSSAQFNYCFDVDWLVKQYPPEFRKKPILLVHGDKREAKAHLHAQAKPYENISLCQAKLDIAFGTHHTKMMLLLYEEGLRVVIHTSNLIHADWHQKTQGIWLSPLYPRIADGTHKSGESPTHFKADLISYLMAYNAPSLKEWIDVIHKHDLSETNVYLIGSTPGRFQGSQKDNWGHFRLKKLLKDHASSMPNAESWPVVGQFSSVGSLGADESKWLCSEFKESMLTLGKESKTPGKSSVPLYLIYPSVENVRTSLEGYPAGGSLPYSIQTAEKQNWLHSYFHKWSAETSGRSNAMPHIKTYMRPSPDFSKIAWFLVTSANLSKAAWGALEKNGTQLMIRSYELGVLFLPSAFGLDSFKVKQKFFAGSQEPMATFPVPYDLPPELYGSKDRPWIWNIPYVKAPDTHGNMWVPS
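E. coli-derived human Tdp1, 1 nM final. Cpd preinc 15 min RT; substrate 15 nM final, 5 min RT; AS bead mix 10 ug/ml final, 10 min RT. Signal loss = tyrosine-FITC cleavage. No-enzyme wells = max signal.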
ClpP mod – qHTS Assay for Activators of ClpP. 340,000 tested, 1.9% active. Potency, µM (doses to about 57.5 µM), without a hit: top-dose activity change, negative = active. purified B. subtilis ClpP, FRET peptide cleavage, 20 min. AID 651965, 2013. ATP-dependent Clp protease proteolytic subunit (Bacillus subtilis (strain 168)), P80244; active = well fitted falling curve with a large enough effect; inconclusive = small, poorly fitted or top-dose-only effect; inactive = no such curve, though single readings can be large or run the other way; note: the source files actives as falling curves though it sought activators and does not explain the sign; nearly all actives have a fitted effect of over 65% in size
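Buffer: 100 mM Tris/HCl pH8, 100 mM KCl, 0.05% low protease BSA, 2.5% glycerol, 0.01% Tween-20. ClpP 10 microg/mL final; 20 min RT; delta FRET normalized to ADEP and DMSO controls.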
TDP1 cell noCPT – qHTS for Inhibitors of human tyrosyl-DNA phosphodiesterase 1 (TDP1): qHTS in cells in absence of CPT; AID 686978, 2013; 420,000 tested, 15% active; Potency, µM (series often up to 46.2 µM), for inactives: at the highest dose activity change, negative = growth inhibition, hits mostly inhibitors; DT40 Tdp1-/- hTDP1 cells, no CPT, ATP luminescence, 48 h; note: % is set by controls: 0 for no effect and ±100 for the full control effect; nearly all actives have a fitted effect of over 55% in size
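Stably hTDP1-transfected Tdp1-null chicken DT40 cells were treated with library compounds minus camptothecin and grown for at least 48 hr at 37 °C, after which cellular ATP was quantified by luminescence.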
Starred values were filed as active, the others as inactive; [ ] = remark or other dose. Only some compounds are listed: those with a hit (about 17% of all), similar ones and a draw of the others. Unless noted, calls come from the whole dose curve; as a rule, active = well fitted curve in the direction sought with a large enough effect; inconclusive = small, poorly fitted or top-dose-only effect, or another doubt; inactive = no such curve, though single readings can be large; an effect the other way counts as inactive or inconclusive. Potency is the fitted concentration of half-maximal effect.

`CCOc1ccc2[nH]c3c(NCCC(C)C)ncnc3c2c1` gave TDP1 cell CPT 26µM*, ClpP mod 3% and TDP1 cell noCPT 18µM*.
Screening CCCc1ccc2oc(C(=O)N3CCC(C(N)=O)(N4CCCCC4)CC3)c(C)c2c1 returned TDP1 cell CPT inconclusive, TDP1 inh 6%, ClpP mod 1% and TDP1 cell noCPT -13%.
For CCOc1ccc(N(C)S(=O)(=O)c2ccc3[nH]cc(C(=O)NCc4ccccc4)c(=O)c3c2)cc1 the results were TDP1 cell CPT 10%, TDP1 inh 3%, ClpP mod 0% and TDP1 cell noCPT 21%.
`Cc1cc(=O)oc2cc(OC(C)C(=O)NC3(C#N)CCCCC3)ccc12` (centres undefined) gave TDP1 cell CPT 6%, TDP1 inh 0%, ClpP mod 4% and TDP1 cell noCPT -1%.
`CS(=O)(=O)N1CCc2cc(C(=O)Nc3ccc(COCC(F)(F)F)cc3)ccc21` gave TDP1 cell CPT 18µM*, ClpP mod 3% and TDP1 cell noCPT inconclusive.
Cc1ccc2sc(N(CCCN(C)C)C(=O)c3ccc(S(=O)(=O)N4CCOCC4)cc3)nc2c1C was read as TDP1 cell CPT inconclusive, TDP1 inh -5%[0.505 µM], ClpP mod -1% and TDP1 cell noCPT inconclusive.
OC[C@@H](O)[C@H](O)[C@H](O)[C@@H](O)CO was read as TDP1 cell CPT -13% and TDP1 cell noCPT -1%.
`COc1ccc(-c2ccc(-c3noc(-c4cc(OC)cc(OC)c4)n3)c(OC)n2)cc1` gave TDP1 cell CPT -3%, TDP1 inh 2%, ClpP mod 16µM* and TDP1 cell noCPT -17%.
Screening CC(=O)c1cccc(-c2ccnc3c2CC(C(=O)NCC2CCOCC2)O3)c1 (centres undefined) returned TDP1 cell CPT 3.7µM*, ClpP mod -1% and TDP1 cell noCPT 2.9µM*.
Screening O=C(NC(=S)Nc1ccccc1Br)c1ccc2c(c1)OCO2 returned TDP1 cell CPT 19%, TDP1 inh 3%, ClpP mod 1% and TDP1 cell noCPT 3%.
`COc1cccc(C(=O)CC2(O)C(=O)N(Cc3ccccc3)c3ccccc32)c1` (centres undefined) gave TDP1 cell CPT 6.5µM*, ClpP mod 0% and TDP1 cell noCPT 6.5µM*.
CC1=C(C(=O)N2CCOCC2)CC(CC(=O)NCCCCc2ccccc2)C(=O)N1CCC1=CCCCC1 (centres undefined) was read as TDP1 cell CPT inconclusive, ClpP mod 1% and TDP1 cell noCPT inconclusive.
`CCOC(=O)C(=CNc1ccc(C)cc1C)C(=O)OCC` gave TDP1 cell CPT inconclusive, TDP1 inh -3%, ClpP mod 2% and TDP1 cell noCPT 16µM*.
CCN(C(=O)CN(C)Cc1cccc(Cl)c1Cl)c1c(N)n(Cc2ccccc2)c(=O)[nH]c1=O was read as TDP1 cell CPT inconclusive, TDP1 inh 0%, ClpP mod 2% and TDP1 cell noCPT inconclusive.
c1ccc(Nc2ncnc3ccc(-c4ccc5c(c4)OCO5)cc23)cc1 was read as TDP1 cell CPT inconclusive, TDP1 inh -13% and TDP1 cell noCPT inconclusive.
`CN1/C(=C\C(=O)CSc2nnc(NCc3ccccc3)s2)C(C)(C)c2ccccc21` gave TDP1 cell CPT 15µM*, TDP1 inh 10%, ClpP mod 1% and TDP1 cell noCPT inconclusive.
Screening CCOC(=O)C1=C(CN2CCSCC2)NC(=O)NC1c1ccc2c(c1)OCO2 (centres undefined) returned TDP1 cell CPT 8%, TDP1 inh 3% and TDP1 cell noCPT -17%.
C(=C\c1c[nH]c2ccccc12)/c1nccc2ccccc12 was read as TDP1 cell CPT inconclusive, ClpP mod -9% and TDP1 cell noCPT inconclusive.
Screening O=CC(=O)c1ccc(Br)cc1 returned TDP1 cell CPT inconclusive, ClpP mod 1% and TDP1 cell noCPT inconclusive.
C[C@@H]1CN(Cc2ccc3c(c2)CN(Cc2cccc(O)c2)CCO3)C[C@H](C)O1 was read as TDP1 cell CPT -1%[9.04 µM] and TDP1 cell noCPT inconclusive.
Screening O=C(c1ccc(Cn2c(=O)[nH]c3ccccc3c2=O)cc1)N1CCN(c2ccccn2)CC1 returned TDP1 cell CPT inconclusive, TDP1 inh 5%, ClpP mod -13% and TDP1 cell noCPT 23µM*.
`CCN=c1scc(-c2ccc3c(c2)NC(=O)CO3)n1N=C1CCCC1` gave TDP1 cell CPT inconclusive, TDP1 inh 11%, ClpP mod 1% and TDP1 cell noCPT 8.2µM*.
Screening COCCCNC(=O)CSC1=Nc2ccccc2C2=NC(CCC(=O)NCc3ccccc3OC)C(=O)N12 (centres undefined) returned TDP1 cell CPT 16µM*, TDP1 inh 4%, ClpP mod -19% and TDP1 cell noCPT 18µM*.
For CCCCOc1ccc(C(=O)N(Cc2ccccc2)C2CCS(=O)(=O)C2)cc1 (centres undefined) the results were TDP1 cell CPT inconclusive, TDP1 inh 4%, ClpP mod -1% and TDP1 cell noCPT inconclusive.
`CCOc1ccccc1Nc1nc2c(S(=O)(=O)c3ccc(C)cc3)nnn2c2ccsc12` gave TDP1 cell CPT -11%, TDP1 inh 0%, ClpP mod -18% and TDP1 cell noCPT inconclusive.
Screening COCc1c(C(=O)N2CCN(C3CCCC3)CC2)cnn1-c1nccc(-c2cc(C)sc2C)n1 returned TDP1 cell CPT 5%[9.04 µM] and TDP1 cell noCPT -17%.
For CCCN(C(=O)C1CCN(S(=O)(=O)c2ccc(OC)c(OC)c2)CC1)C1CCS(=O)(=O)C1 (centres undefined) the results were TDP1 cell CPT 10%, TDP1 inh 0%, ClpP mod 14µM* and TDP1 cell noCPT 4%.
For Cn1c(=O)c([N+](=O)[O-])c(-n2cnc3ccccc32)c2ccccc21 the results were TDP1 cell CPT inconclusive and TDP1 cell noCPT 21µM*.
`COc1cccc(NS(=O)(=O)c2cc(-c3cnc(C4CC4)o3)ccc2C)c1` gave TDP1 cell CPT 0.92µM*, TDP1 inh 4%, ClpP mod -4% and TDP1 cell noCPT 0.58µM*.
For CSc1nc2sc3c(c2c(=O)n1-c1ccccc1C)CCCC3 the results were TDP1 cell CPT 23µM*, TDP1 inh 4%, ClpP mod -1% and TDP1 cell noCPT 16µM*.
Cn1c(-c2ccc3ccccc3n2)nc2cnccc21 was read as TDP1 cell CPT 18µM*, TDP1 inh 6%, ClpP mod 1% and TDP1 cell noCPT 15µM*.
CCc1ccc(NC(=O)c2cnc(SC)nc2C)cc1 was read as TDP1 cell CPT inconclusive, ClpP mod -5% and TDP1 cell noCPT -25%.
Screening O=C(c1ccc(Cl)cc1)n1c(NCc2ccccc2)n[nH]c1=S returned TDP1 cell CPT -10%, TDP1 inh 0%, ClpP mod 0% and TDP1 cell noCPT -9%.
`COc1ccc(N=C2NN=C(c3ccc4c(c3)OCCO4)CS2)cc1` gave TDP1 cell CPT 21µM*, TDP1 inh 4%, ClpP mod -1% and TDP1 cell noCPT 26µM*.
`Cc1ccccc1SC1CCN(Cc2nc(C3CC3)no2)CC1` gave TDP1 cell CPT -4%, TDP1 inh -6% and TDP1 cell noCPT -8%.
